In PubChem BioAssay:
Inconclusive results are not listed. Calls of active or inactive are those of the source.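 Rule for the calls, unless noted: active = viability at or below 30% in both replicate assays; inconclusive = viability at or below 30% in just one of the two assays; inactive = the rest.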

Legend:
[1] = reducers of endogenous Her2 protein level, primary screen, SKBR3 breast tumor cells, AlphaScreen, ATP viability (AID 461;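 active = Her2 level under about 52% in both replicate screens, with viability over 70% of control, limit read from the data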;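 for Her2 level: lower value means less Her2 protein in the cells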;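 for viability: percent of carrier control wells set as 100% viability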); conditions: 18-24 h, measured here: SKBR3 viability, ATP luminescence, at 10 µM
[2] = molecular target: Receptor tyrosine-protein kinase erbB-2 (Homo sapiens) (UniProt P04626); assay: as above; conditions: 18-24 h, at 10 µM, stronger effect = lower value
Sequence of Receptor tyrosine-protein kinase erbB-2 (Homo sapiens) (P04626 whole entry, looked up): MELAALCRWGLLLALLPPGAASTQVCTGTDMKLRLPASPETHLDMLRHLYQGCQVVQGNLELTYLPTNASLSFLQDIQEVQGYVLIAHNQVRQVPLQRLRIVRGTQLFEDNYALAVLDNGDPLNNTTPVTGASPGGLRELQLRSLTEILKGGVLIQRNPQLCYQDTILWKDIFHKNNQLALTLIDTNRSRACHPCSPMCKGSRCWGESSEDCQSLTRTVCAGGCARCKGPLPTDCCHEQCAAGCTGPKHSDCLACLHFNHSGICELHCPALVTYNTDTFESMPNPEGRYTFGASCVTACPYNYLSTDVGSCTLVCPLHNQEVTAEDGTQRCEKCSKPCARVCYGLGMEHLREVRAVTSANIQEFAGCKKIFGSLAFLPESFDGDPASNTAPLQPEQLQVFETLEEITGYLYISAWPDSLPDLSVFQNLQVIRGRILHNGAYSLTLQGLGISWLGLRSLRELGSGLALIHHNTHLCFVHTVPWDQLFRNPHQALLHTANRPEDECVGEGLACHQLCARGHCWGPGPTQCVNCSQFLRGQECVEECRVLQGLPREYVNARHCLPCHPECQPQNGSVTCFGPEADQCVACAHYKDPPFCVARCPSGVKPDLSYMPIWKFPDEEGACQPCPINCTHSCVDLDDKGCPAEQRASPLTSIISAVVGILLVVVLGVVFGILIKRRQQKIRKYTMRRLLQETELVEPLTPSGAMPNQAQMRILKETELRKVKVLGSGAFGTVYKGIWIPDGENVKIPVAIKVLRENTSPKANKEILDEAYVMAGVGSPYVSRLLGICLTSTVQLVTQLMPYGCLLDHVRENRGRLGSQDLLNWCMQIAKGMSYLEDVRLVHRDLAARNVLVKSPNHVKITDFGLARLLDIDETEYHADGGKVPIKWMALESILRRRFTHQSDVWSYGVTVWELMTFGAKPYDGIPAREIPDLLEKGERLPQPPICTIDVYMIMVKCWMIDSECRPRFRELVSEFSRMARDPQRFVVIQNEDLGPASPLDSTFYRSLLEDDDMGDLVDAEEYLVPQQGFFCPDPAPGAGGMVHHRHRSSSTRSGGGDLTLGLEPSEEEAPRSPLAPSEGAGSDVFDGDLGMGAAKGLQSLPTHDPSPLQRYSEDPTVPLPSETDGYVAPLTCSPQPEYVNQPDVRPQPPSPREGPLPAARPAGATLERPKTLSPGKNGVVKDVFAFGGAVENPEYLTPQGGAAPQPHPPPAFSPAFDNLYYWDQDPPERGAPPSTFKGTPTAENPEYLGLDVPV

[3] = SK-BR-3 cell growth inhibitors, pilot screen, 24 h, human (AID 572;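 active = viability at or below 10% of carrier control in both of two separate runs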;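 note: compound exposure lasted between 18 and 24 h rather than exactly 24 h; 100% = carrier-treated control wells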); conditions: SK-BR-3 viability, CellTiter-Glo luminescence, at 10 µM, stronger effect = lower value
[4] = HUVEC growth inhibition – cell-based, human, primary screen (AID 575); conditions: HUVEC proliferation, CellTiter-Glo luminescence, 72 h; at 10 µM; stronger effect = lower value;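 note: 100% = median of untreated cell wells with 0.1% DMSO on each plate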
[5] = growth inhibitors of H69AR lung tumor, primary screen, human, duplicate replicates (AID 580;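 active = viability at or under a set limit in both replicates, limit being median viability minus 3 SD, cut at about 48% in these data, passing the limit was not always enough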;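 note: 100% = mean luminescence of untreated wells and 0% = no signal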); conditions: H69AR lung tumor cells viability, ATP luminescence, 72 h; at 10 µM; stronger effect = lower value
[6] = reversal of MRP1-mediated doxorubicin resistance, pilot screen, H69AR cells, doxorubicin co-treatment (AID 601;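 active = viability loss from added drug above about 55%, and viability with drug at most 40%, in both replicates, limit read from the data, passing the limit was not always enough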); conditions: CellTiter-Glo, 72 h, at 10 µM; for differential viability (reversal): stronger effect = higher value
[7] = 384-well plate pilot, post-Golgi transport modulator project, inhibition of yeast transport mutant growth (AID 636; in the data active = inhibition above about 31%); conditions: absorbance 615 nm, about 18 h, stronger effect = higher value
[8] = growth suppression of yeast trafficking mutant, preliminary HTS, modulators of trafficking downstream of Golgi apparatus project, 1536-format plate, OD 615 nm (AID 637; in the data active = inhibition above about 30%); conditions: yeast transport mutant growth, absorbance 615 nm, 18 h; stronger effect = higher value
[9] = OD615 S. cerevisiae growth inhibition, permissive medium, pilot counter-assay, permissive growth control for S. cerevisiae lifespan shortening project (AID 705;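 active = growth inhibition above 25% in both replicates, a cutoff set 3 SD above the mean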); conditions: OD615, 24 h, at 10 µM, stronger effect = higher value
[10] = Restrictive medium S. cerevisiae growth inhibition, OD615, pilot screen of yeast lifespan reduction project, restrictive growth control (AID 706;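 active = growth inhibition above a set limit, 3 SD over mean compound inhibition, in both replicates, cut at about 43% in these data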;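 note: modified DeaD lifespan yeast strain shifted to restrictive glucose medium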); conditions: OD615, 48 h, at 10 µM, stronger effect = higher value
[11] = viability gain of MRP-1-high H69AR cells under doxorubicin, pilot screen, MRP-1 activator project, CellTiter-Glo, duplicate (AID 807;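 active = viability increase at or above a cutoff of the median across tested compounds plus 3 SD, cut at about 8.5% in these data, passing the limit was not always enough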;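 note: compound pretreatment 18-22 h then 72 h combined with doxorubicin; 0% = doxorubicin alone and 100% = vehicle without doxorubicin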); conditions: H69AR viability with doxorubicin, CellTiter-Glo luminescence; at 10 µM; stronger effect = higher value
[12] = growth suppression of beta-catenin knockout HCT116, pilot screen, human colon tumor cells (AID 823;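 active = cell viability at or below a set limit in both duplicate runs, the limit being the all-compound median minus 4 SD, cut at about 23% in these data, passing the limit was not always enough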;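 note: 0% = wells killed by 20 µM Hyamine and 100% = untreated DMSO cell wells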); conditions: CellTiter-Glo, 60 h, at 10 µM, stronger effect = lower value
[13] = growth suppression of PTEN-deleted HCT116, pilot screen, cell-based, HCT116 clonal line, CellTiter-Glo (AID 824;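 active = viability at or below 27.92% in each of two runs, the all-compound median minus 4 SD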;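 note: 0% = 20 µM Hyamine control and 100% = vehicle cell control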); conditions: 60 h, at 10 µM, stronger effect = lower value
[14] = inhibitors of the yeast RAM network, pilot screen, dse1pr::URA3 reporter, 5-FOA selection (AID 869;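 active = inhibition over a set limit, the all-compound mean plus 3 SD, in both replicate runs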;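 note: 0% = DMSO wells with no growth and 100% = 10 µM 1-NA-PP1 with full growth; RAM network block rescues cells from 5-FOA so hits raise OD615 growth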); conditions: S. cerevisiae dse1pr::URA3 5-FOA growth, OD615, 2 d; at 10 µM; stronger effect = higher value; strain carries analog-sensitive mutant Cbk1 kinase
[15] = RAM signaling pathway blockade in yeast – S. cerevisiae, Pdr1DBD-CYC8 efflux-inhibited sensitized strain, primary screen (AID 1298;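 active = RAM network inhibition above 8.4% in each of two replicates, 3 SD over the compound average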;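 note: 0% = DMSO untreated cells without growth and 100% = 10 µM 1-NA-PP1 full growth; higher means more yeast growth rescued from 5-FOA killing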); conditions: S. cerevisiae cbk1-as DSE1-URA3 strain, 5-FOA growth OD615, 2 d; at 50 µM; stronger effect = higher value
[16] = H69AR cells + 2 uM doxorubicin, measured here: viability with 2 uM doxorubicin, stronger effect = lower value
[17] = H69AR cells, compound alone cytotoxicity

SMILES	viability [1] [%]	Her2 level [2]	viability [3]	viability [4]	viability [5]	differential viability (reversal) ([6]; H69AR cells + 2 uM doxorubicin)	viability [6, 16] [%]	viability [6, 17] [%]	inhibition [7]	inhibition [8]	growth inhibition [9]	growth inhibition [10]	viability increase [11]	viability [12]	viability [13]	inhibition [14]	RAM network inhibition [15]
COc1ccc(S(=O)(=O)Cc2ccc(C(=O)N3CCN(c4ccccc4)CC3)o2)cc1	72.5	115% (inactive)	72.5% (inactive)	104% (inactive)	84.4% (inactive)	-1.7% (inactive)	86.1	84.4	-2.8% (inactive)	-7.5% (inactive)	-11.7% (inactive)	-18.9% (inactive)	-2.99% (inactive)	88.8% (inactive)	89.3% (inactive)	0.76% (inactive)	8.54% (inactive)
COCCOC(=O)C1=C(C)OC(N)=C(C#N)C1c1ccc2c(c1)OCO2 (stereo unspecified)	98	91.5% (inactive)	98% (inactive)	93.7% (inactive)	84.8% (inactive)	4.96% (inactive)	79.8	84.8	-3.12% (inactive)	-7.5% (inactive)	2.33% (inactive)	-2.95% (inactive)	-1.47% (inactive)	106% (inactive)	105% (inactive)	0.465% (inactive)	3.07% (inactive)
Cc1occc1C(=O)N1CCN(Cc2ccccc2)CC1	85.5	89% (inactive)	85.5% (inactive)	98.1% (inactive)	89.3% (inactive)	3.23% (inactive)	86	89.3	0.26% (inactive)	-5.5% (inactive)	-0.31% (inactive)	-15.5% (inactive)	-1.95% (inactive)	94.7% (inactive)	97.6% (inactive)		2.68% (inactive)
CCCCn1c(CNC(=O)CCC)nc2ccccc21	116	102% (inactive)	116% (inactive)	87.8% (inactive)	91.8% (inactive)	3.83% (inactive)	87.9	91.8	-5.2% (inactive)	-4.67% (inactive)	-9.17% (inactive)	-13.8% (inactive)	-2.97% (inactive)	104% (inactive)	100% (inactive)	-0.485% (inactive)	1.51% (inactive)
CCc1nn(CC(=O)NCCCN2CCc3ccccc3C2)c(=O)c2cc3sccc3n12	86	86.5% (inactive)	86% (inactive)	89.1% (inactive)	77.5% (inactive)	-3.23% (inactive)	80.8	77.5	-3.46% (inactive)	1% (inactive)	-2.08% (inactive)	-10.3% (inactive)	-4.54% (inactive)	78.9% (inactive)	79.9% (inactive)	0.58% (inactive)	1.52% (inactive)
CCN(CC)C(=O)COc1ccc2oc(C)c(C(=O)OC(C)C)c2c1	83	104% (inactive)	83% (inactive)	91.4% (inactive)	74.1% (inactive)	-4.69% (inactive)	78.8	74.1	-1.69% (inactive)	-6% (inactive)	-11.4% (inactive)	-9.19% (inactive)	-6.09% (inactive)	84.2% (inactive)	84.8% (inactive)	1.08% (inactive)	7.42% (inactive)
Cc1cc(C)cc(N2C(=O)CC(N3CCOCC3)C2=O)c1 (stereo unspecified)	104	84% (inactive)	104% (inactive)	100% (inactive)	191% (inactive)	98.5% (inactive)	92.2	191	-1.89% (inactive)	0.82% (inactive)	-9.16% (inactive)	-2.19% (inactive)	-0.95% (inactive)	102% (inactive)	92.5% (inactive)	0.41% (inactive)	0.87% (inactive)
CCOC(=O)c1ccc(NCc2nc3ccccc3[nH]2)cc1	88.5	97% (inactive)	88.5% (inactive)	86% (inactive)	105% (inactive)	15.1% (inactive)	89.7	105	0.93% (inactive)	-2.62% (inactive)	-1.66% (inactive)	-8.54% (inactive)	-5.9% (inactive)	86.8% (inactive)	76.8% (inactive)	1.83% (inactive)	2.11% (inactive)
O=C1CCCC2=C1C(c1cccc(Br)c1)n1nc(-c3ccco3)nc1N2 (stereo unspecified)	95.5	73% (inactive)	95.5% (inactive)	80.6% (inactive)	103% (inactive)	2.4% (inactive)	100	103	-1.73% (inactive)	-2.95% (inactive)	-11.7% (inactive)	-0.21% (inactive)	-2.06% (inactive)	81.5% (inactive)	76.5% (inactive)		0.99% (inactive)
